# Assay results taken from the supplement of paper PMC7156485.
# Columns and labels:
# Conditions in all cases: concentration: 10 µM; 24 h
# HCC1569 [1] = assay: cell number relative to DMSO (% of DMSO); higher = more cells (less growth inhibition / toxicity)
# Outline: (§1)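 Treatment: HCC1569 and TDF cells, 800 per well in 384-well plates with RPMI and 10% FBS, were given compounds at 10 µM for 24 h at 37 °C, in triplicate. Readout: after 3.7% formaldehyde fixation, cells were stained with a rabbit anti-H1.0 antibody, an AlexaFluor 647 secondary and DAPI. Reported values are H1.0 nuclear intensity or cell number as percent of the plate control, taken as the median of replicates, with positional smoothing for HCC1569.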
# TDF [2] = assay: as above
# Outline: as §1
# TDF [3] = assay: H1.0 immunofluorescence intensity relative to DMSO (% of DMSO); higher = stronger H1.0 induction, active = 120 or more
# Outline: as §1
# HCC1569 [4] = assay: H1.0 immunofluorescence intensity relative to DMSO (% of DMSO); higher = stronger H1.0 induction, active = 140 or more
# Outline: as §1
# 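Throughout, for H1.0 immunofluorescence intensity relative to DMSO: TDF is a line of transformed human dermal fibroblasts of mesenchymal origin.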
# 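Throughout, for cell number relative to DMSO: TDF denotes transformed human dermal fibroblasts of mesenchymal origin.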
Compound,cell number (HCC1569 [1]),cell number (TDF [2]),H1.0 immunofluorescence intensity (TDF [3]),H1.0 immunofluorescence intensity (HCC1569 [4])
CC(N)=NCc1cccc(CN)c1.Cl.Cl [1400W dihydrochloride],101,119,90.6 (inactive),109 (inactive)
COCCc1ccc(OCC(O)CNC(C)C)cc1 (stereo not drawn) [Metoprolol],104,99.5,102 (inactive),104 (inactive)
CC(=O)NCC1CN(c2ccc(N3CCOCC3)c(F)c2)C(=O)O1 (stereo not drawn) [Linezolid],104,99.7,93.4 (inactive),110 (inactive)
Cl.Nc1ccn(C2OC(CO)C(O)C2O)c(=O)n1 [Cytosine-1-beta-D-arabinofuranoside hydrochloride],75.3,45.5,121 (active),100 (inactive)
COc1ccc(CCNCC(O)c2ccc(O)cc2)cc1OC (stereo not drawn) [R(-)-Denopamine],100,103,93.5 (inactive),105 (inactive)
CSc1nc(N)c2ncn(C3OC(COP(=O)([O-])OP(=O)([O-])[O-])C(O)C3O)c2n1.[Na+].[Na+].[Na+] (stereo not drawn) [2-Methylthioadenosine diphosphate trisodium],99.9,92.9,99.2 (inactive),89.7 (inactive)
CC(=O)NC(CSCC=C(C)CCC=C(C)C)C(=O)O (stereo not drawn),101,101,93 (inactive),103 (inactive)
O=C(O)CCC(=O)c1ccc(-c2ccccc2)cc1 [Fenbufen],101,103,92.2 (inactive),119 (inactive)
O=c1c(O)c(-c2ccc(O)cc2O)oc2cc(O)cc(O)c12 [Morin],99.7,94,89.4 (inactive),98.5 (inactive)
CC(C)(C)c1nc2c3cc[nH]c(=O)c3c3cc(F)ccc3c2[nH]1,110,103,87 (inactive),101 (inactive)
Cc1c2oc3c(C)ccc(C(=O)NC4C(=O)NC(C(C)C)C(=O)N5CCCC5C(=O)N(C)CC(=O)N(C)C(C(C)C)C(=O)OC4C)c3nc-2c(C(=O)NC2C(=O)NC(C(C)C)C(=O)N3CCCC3C(=O)N(C)CC(=O)N(C)C(C(C)C)C(=O)OC2C)c(N)c1=O (stereo not drawn) [Actinomycin D],46.2,16.9,179 (active),175 (active)
"C=CC1(C)CCC2C(=CCC3C(C)(C(=O)O)CCCC23C)C1 (stereo not drawn) [(4alpha,13alpha)-pimara-7,15-dien-18-oic acid]",102,101,99 (inactive),86.6 (inactive)
CCCCCCCCCCCCCCCC(O)C(N)CO (racemic) [DL-Dihydrosphingosine],103,101,96.2 (inactive),100 (inactive)
CC(=O)O/N=C1\C(=O)N(Cc2cc(Cl)ccc2Cl)c2ccc(Cl)cc21,99.5,107,97.2 (inactive),99.5 (inactive)
Cc1ccc(CN2C(=O)S/C(=C\c3ccc(Cl)cc3)C2=O)cc1,99.6,117,98.2 (inactive),97.2 (inactive)
CCCCCCCCCCCCCCCCn1cc[n+](Cc2ccccc2)c1C.[I-],99.1,103,103 (inactive),106 (inactive)
CC1(C)CCCC(C)(C2CCC3(C)C2C(O)CC2C4(C)CCC(O)C(C)(C)C4C(O)CC23C)O1 (stereo not drawn) [Panaxatriol],100,93.4,94.8 (inactive),99.6 (inactive)
CC(NC(=O)CCc1nc(=O)c2ccccc2[nH]1)c1ccccc1 (stereo not drawn),103,111,93.7 (inactive),105 (inactive)
COc1cc2c(cc1OC)C(c1ccccc1)CN(C)CC2.O=C(O)C=CC(=O)O (stereo not drawn),101,98.3,94.3 (inactive),92.5 (inactive)
O=C(Nc1cc(C(F)(F)F)cc(C(F)(F)F)c1)c1cc(Cl)ccc1O,57,52.7,115 (inactive),122 (inactive)
C1CNCCN1.COc1cc(C(O)CO)ccc1O.COc1cc(C(O)CO)ccc1O (stereo not drawn) [MHPG piperazine],100,108,106 (inactive),93.6 (inactive)
COc1cc(C(=O)NS(=O)(=O)c2ccccc2C)ccc1Cc1cn(C)c2ccc(NC(=O)OC3CCCC3)cc12 [Zafirlukast],101,110,90.1 (inactive),105 (inactive)
